# Reference: publication PMC4336329 (PLoS ONE, 2015)
# The campaign covered roughly 310,000 compounds. About 14,000 (4.5%) showed an effect of 50% or more. Effects have a minus sign here. The entries come from a sample that favours strong results as a whole.
# Molecular target: human ether-à-go-go-related gene (hERG) potassium channel (human, UniProt Q12809)
# Experiment: primary screen, population patch clamp on CHO cells stably expressing hERG; higher = less effect of the substance
# 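Also: peak tail current of the secondary pulse compared with the same well before compound.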
# Sequence of human ether-à-go-go-related gene (hERG) potassium channel (Q12809 whole entry, looked up): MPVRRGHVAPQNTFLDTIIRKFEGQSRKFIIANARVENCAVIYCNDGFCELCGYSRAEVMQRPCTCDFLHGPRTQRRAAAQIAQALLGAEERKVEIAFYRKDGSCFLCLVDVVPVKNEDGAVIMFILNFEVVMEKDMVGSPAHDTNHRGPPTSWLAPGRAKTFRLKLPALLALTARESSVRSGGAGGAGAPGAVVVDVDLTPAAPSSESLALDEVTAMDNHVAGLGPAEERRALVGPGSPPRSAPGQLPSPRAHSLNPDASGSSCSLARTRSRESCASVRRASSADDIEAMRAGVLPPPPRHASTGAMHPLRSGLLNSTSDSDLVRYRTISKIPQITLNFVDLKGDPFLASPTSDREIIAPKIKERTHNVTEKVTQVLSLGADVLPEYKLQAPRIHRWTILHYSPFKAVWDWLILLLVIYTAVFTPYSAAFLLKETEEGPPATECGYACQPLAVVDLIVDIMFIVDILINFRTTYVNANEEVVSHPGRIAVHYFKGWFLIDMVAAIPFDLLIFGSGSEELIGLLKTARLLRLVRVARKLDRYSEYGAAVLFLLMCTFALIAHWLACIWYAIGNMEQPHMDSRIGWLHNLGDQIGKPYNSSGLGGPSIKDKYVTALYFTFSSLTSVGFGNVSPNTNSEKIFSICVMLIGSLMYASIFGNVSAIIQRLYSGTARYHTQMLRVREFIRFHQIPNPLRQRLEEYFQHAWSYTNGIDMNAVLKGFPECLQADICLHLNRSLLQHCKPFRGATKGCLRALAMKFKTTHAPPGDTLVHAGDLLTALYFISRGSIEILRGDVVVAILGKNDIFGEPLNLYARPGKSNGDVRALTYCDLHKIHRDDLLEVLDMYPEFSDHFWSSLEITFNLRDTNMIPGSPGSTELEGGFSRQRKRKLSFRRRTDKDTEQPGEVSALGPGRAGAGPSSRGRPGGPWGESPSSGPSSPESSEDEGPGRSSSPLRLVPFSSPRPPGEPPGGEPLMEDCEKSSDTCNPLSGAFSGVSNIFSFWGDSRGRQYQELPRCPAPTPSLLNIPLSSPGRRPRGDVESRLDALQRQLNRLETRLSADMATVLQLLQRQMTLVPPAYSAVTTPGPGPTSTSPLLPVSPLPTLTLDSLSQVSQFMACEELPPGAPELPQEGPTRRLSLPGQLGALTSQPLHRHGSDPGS
row,SMILES,"hERG current change (%, negative = inhibition) at 10uM"
1,Cc1ccc(N2C(=O)NC(=O)/C(=C\c3cccn3C(C)(C)C)C2=O)cc1,24.5%
2,CNC(=S)NNC(=O)c1cccn(Cc2ccccc2)c1=O,19%
3,CCOc1c(Cl)cc(CNc2ccc(S(N)(=O)=O)cc2)cc1OC,-3.11%
4,Cc1ccc2nc(N(CCN(C)C)C(=O)C3=COCCO3)sc2c1.Cl,-44.1%
5,O=C(Cn1c(C(=O)N2CCN(C3CCCCC3)CC2)cc2sccc21)c1ccccc1,-70.7%
6,Cc1ccc(SCC(=O)NCCc2ccc(F)cc2)cc1,-0.26%
7,COC(=O)C1=C(c2ccc(F)cc2OCc2ccccc2)C[C@@H]2CC[C@H]1N2C(=O)NCc1ccccc1,-1.03%
8,CSc1cccc(NC(=O)/C=C/c2ccco2)c1,1.51%
9,COCC(=O)N(CCc1ccc(OC)cc1)Cc1nc2ccccc2c(=O)[nH]1,-2.83%
10,Cn1c(=O)c(=O)n(C)c2cc(S(=O)(=O)CCC(=O)Nc3ccc(F)cc3)ccc21,-2.6%
11,CCOc1ccccc1NC(=O)C1CCCN(c2c(CC)c(C)nc3ncnn23)C1 (stereo not drawn),-65.1%
12,Cc1ccc(NC(=O)NCCN2CCCCC2)cc1C,-15.8%
13,Cc1nc(SCC(=O)Nc2ccc(C)c(F)c2)c2oc3ccccc3c2n1,4.4%
14,Cc1ccc(C)c(S(=O)(=O)N2CCN(C(=O)CCc3nc4ccccc4c(=O)[nH]3)CC2)c1,-47.1%
15,O=[N+]([O-])c1ccc(-c2nc3ccc([N+](=O)[O-])cc3[nH]2)cc1,-27.9%
16,CCc1ccc(-c2nc(CSCC(=O)N3CCN(c4ncccn4)CC3)c(C)o2)cc1,-23.6%
17,CCCCOc1cccc(C(=O)Nc2ccc(NC(=O)c3ccco3)cc2)c1,8.63%
18,CC(NC(=O)CNC(=O)c1ccccc1F)c1ccc(-n2ccnc2)cc1 (stereo not drawn),-64%
19,C/C(=N/NC(=O)c1cc(C(C)C)[nH]n1)c1cccs1,7.16%
20,O=C1c2ccccc2C(=O)N1CCSc1nc2ccccc2c(=O)n1CCCN1CCOCC1,-15.1%
21,Cc1cc(C)n(-c2nc(C(=O)O)cs2)n1,17.7%
22,Cc1cc(O)c(-c2ccno2)cc1Cl,13%
23,CC(NC(=O)COc1ccccc1)C(c1cccs1)N1CCCC1 (stereo not drawn),-2.64%
24,COc1ccc(NC(=S)NCCC(c2ccccc2)c2ccccc2)c(OC)c1,2.53%

row,SMILES,"hERG current change (%, negative = inhibition) at 10uM"
1,Cc1cc(NC(=O)Cn2nnc(-c3ccccc3NC(=O)c3ccccc3F)n2)no1,12.5%
2,CC(=O)N1N=C(c2ccc(NS(C)(=O)=O)cc2)CC1c1ccc2nccnc2c1 (stereo not drawn),-63.2%
3,Cc1c(NC(=O)C2CC(c3ccc(F)cc3)=NO2)c(=O)n(-c2ccccc2)n1C (stereo not drawn),-3.93%
4,Cc1[nH]c2ccccc2c1C(C[N+](=O)[O-])c1cccc(O)c1 (stereo not drawn),8.53%
5,COc1ccc(C(=O)N2CCN(C(=O)Cc3ccccc3)CC2)cc1.O=C(O)C(=O)O,0.269%
6,COc1cc(OC)cc(OC(=O)c2cccc(S(=O)(=O)N3CCN(C)CC3)c2)c1,-14.1%
7,Cc1cc(C(=O)Nc2ccc3ccccc3c2)c(C)o1,6.68%
8,COc1ccc(C(=O)COC(=O)/C=C/c2ccccc2)cc1,6.99%
9,O=C(NCC(=O)N1CCCC1C(=O)O)OC1CCCCC1 (stereo not drawn),-6.8%
10,COC(=O)C1=C(C(=O)OC)[C@@H]2N(C)c3ccc(OC)cc3[C@@]23C[C@@H](C(=O)OC)N(C(=O)NCCBr)C3=N1,-32.9%
11,CN1C(C(=O)NCc2ccccc2)CC2Cn3c(nc4cc(Cl)c(Cl)cc43)C21 (stereo not drawn),-65.6%
12,Cc1ccc(NC(=O)C(Cc2ccccc2)n2cccc2)cc1 (stereo not drawn),3.37%
13,Cc1ccc(N(Cc2ccccc2)C(=O)c2cccc(S(=O)(=O)N3CC(C)OC(C)C3)c2)cc1 (stereo not drawn),-7.01%
14,CCCn1c2ccc(F)cc2c2nnc(NN)nc21,-1.94%
15,COc1ccccc1C(=O)Nc1nnc(S(=O)(=O)N2CCCCCC2)s1,3.54%
16,Cc1ccc(S(=O)(=O)NCC(=O)OCN2C(=O)c3ccccc3C2=O)cc1,5.91%
17,O=C(C1CCC(CNS(=O)(=O)c2cccc3nsnc23)CC1)N1CC=C(c2ccccc2)CC1 (stereo not drawn),-10.3%
18,Cc1ccc(Cl)cc1N1CCN(CC(O)COCc2ccco2)CC1.O=C(O)C(=O)O (stereo not drawn),-73.1%
19,COC(=O)N/N=C(\C)c1ccc(C)c([N+](=O)[O-])c1,-0.21%
20,O=C(CCN1C(=O)C2C3C=CC(C3)C2C1=O)N1CCN(c2ccc([N+](=O)[O-])cc2)CC1 (stereo not drawn),-81.2%
21,Br.Cn1c(=N)n(CC(=O)c2ccc(F)cc2)c2ccccc21,-23.2%
22,Clc1ccc(-c2noc(CN3CCCC3)n2)cc1,-15.1%
23,COc1ccc(NC(=O)CCS(=O)(=O)c2ccc3c(c2)CCCN3C(C)=O)cc1,9.92%
24,Cc1nc2sc(C(=O)O)c(N)c2c2c1COC(C)(C)C2,9.19%

row,SMILES,"hERG current change (%, negative = inhibition) at 10uM"
1,CCc1cc(=O)oc2cc(OCC(=O)N3C[C@H]4C[C@@H](C3)c3cccc(=O)n3C4)c(Cl)cc12,-3.61%
2,COc1ccc(CNCCC(c2ccc(OC(C)C)cc2)C(C)C)cc1OC (stereo not drawn),-74.5%
3,CSc1nc(C(=O)N2CCc3c([nH]c4ccccc34)C2c2ccccn2)cs1 (stereo not drawn),-4.85%
4,Cc1cc(C(=O)N2CCCC(C(=O)c3cc(F)ccc3F)C2)c(C)o1 (stereo not drawn),-4.31%
5,O=C(c1ccco1)N1CCN(Cc2nc3ccc([N+](=O)[O-])cc3c(=O)n2-c2ccccc2F)CC1,-68.3%
6,CCCC(CCC(=O)Nc1cccc([N+](=O)[O-])c1)C(=O)O (stereo not drawn),-0.0899%
7,COC(=O)c1cccc(C(=O)N2CCC(CO)(CCc3ccccc3)CC2)c1,-13.6%
8,Cc1cnc(C(=O)Oc2ccc(-c3ccccc3)cc2)cn1,16.8%
9,Cc1cc(OCC(O)CN2CCc3ccccc3C2)ccc1Cl.Cl (stereo not drawn),-53.4%
10,Cc1cc(NCCCn2ccnc2)n2nc(-c3ccc(Cl)cc3)cc2n1,-74.6%
11,O=C(CN1CCN(CC(=O)Nc2ccc(OCc3ccccc3)cc2)CC1)Nc1ccc(F)cc1,-72.5%
12,Cc1ccccc1CN(C)CCc1ccccn1.O=C(O)C(=O)O,-7.25%
13,CCCCOc1ccc(C(=O)Nn2cnnc2)cc1,-0.225%
14,CC1CN(C(=O)CSc2nc(N)cc(N)n2)CC(C)O1 (stereo not drawn),-10.3%
15,COc1ccc(CN2C=C3C(=O)C(C)(OC(=O)CCc4ccccc4)C(=O)C=C3C=C2c2ccc(C#N)cc2)cc1 (stereo not drawn),-31.7%
16,Cc1cc(=O)oc2cc(OCCSCCN3CCCCC3)ccc12,-16.5%
17,COc1ccccc1CCNCc1ccc(OC)c(OCc2ccccc2)c1,-71.9%
18,CC1CCN(S(=O)(=O)c2ccc3c(c2)c(=O)c(C(=O)N2CCOCC2)cn3C)CC1,13.5%
19,CCS(=O)(=O)N1CCC(C(=O)N2CCC3(CC2)OCCO3)CC1,6.65%
20,COc1ccc2nc(N(CCN(C)C)C(=O)/C=C/c3cccs3)sc2c1.Cl,-55.1%
21,CN(Cc1ccccc1)C(=O)C1CCCN(Cc2ccc(Cl)cc2)C1.O=C(O)C(=O)O (stereo not drawn),-71%
22,O=C(N/C(=C/c1cccs1)C(=O)N1CCOCC1)c1cccs1,-8.41%
23,COc1ccc(-n2c(Cc3cccn3C)nnc2SCC(=O)Nc2ccccc2OC)cc1,-38.5%
24,COc1ncccc1C(=O)N1CCCC(C(=O)c2cc(F)ccc2F)C1 (stereo not drawn),-9.02%

row,SMILES,"hERG current change (%, negative = inhibition) at 10uM"
1,Cc1ccc(NS(=O)(=O)c2cccc(C(=O)NCC(c3ccco3)N3CCCC3)c2)cc1 (stereo not drawn),-47.4%
2,CCC(=O)c1ccc(OCC(=O)Nc2ccccc2C(=O)NC2CC2)cc1,-6.53%
3,O=C(CSc1nccn1-c1ccc(Cl)cc1)N1CCCc2ccccc21,-11.7%
4,Cc1nc2ccccc2c(=O)n1/N=C/c1ccccn1,-3.77%
5,CCN1C(=O)/C(=C\C=C2/C=CC=CN2CC)SC1=S,-5.68%
6,O=C(O)c1ccc(CSc2nnnn2-c2ccc(F)cc2)cc1,-9.84%
7,Cc1ccc(-c2nc3nc4ccccc4nc3n2Cc2ccco2)cc1,-18.7%
8,O=C(Nc1ccccc1C(F)(F)F)N1CCN(c2ccc3nncn3n2)CC1,-1.32%
9,COc1cc(OC)cc(C(=O)Nc2cccc(-c3ccc(N4CCOCC4)nn3)c2)c1,14.5%
10,Cc1ncc(CN2CCCC(C(=O)c3ccc(C(C)(C)C)cc3)C2)s1 (stereo not drawn),-72.8%
11,O=C(CCSc1ccc(Cl)cc1)NCc1ccncc1,-32.7%
12,CN(C)S(=O)(=O)N1CCN(CC(=O)Nc2ccc(Br)cc2)CC1,-49.4%
13,CCC(CC)N1CCN(Cc2nc3ccc([N+](=O)[O-])cc3c(=O)n2-c2ccccc2F)CC1,-57%
14,O=C(c1cccc([N+](=O)[O-])c1)N1CCN(Cc2ccccc2)CC1,-9.31%
15,Cc1cccc(NC(=O)COC(=O)CCCC2=NS(=O)(=O)c3ccccc3N2)c1,10.7%
16,Cc1cc([N+](=O)[O-])nn1CCCC(=O)NCc1ccccc1,-5.8%
17,COc1ccc(C(=O)NNC(=O)CN(C)S(=O)(=O)c2ccc(Cl)cc2)c(OC)c1OC,-49.7%
18,COc1ccccc1-c1cc(C(=O)NC(C)c2ccccc2)no1 (stereo not drawn),9.56%
19,c1ccc2c(c1)Nc1cc3ccccc3cc1S2,8.83%
20,O=C(CNC(=S)N(CCCN1CCOCC1)Cc1cccs1)NCCCN1CCOCC1,15.1%
21,c1ccc2c(c1)Cc1ccccc1O2,14.7%
